Laboratory results reported in PubChem BioAssay (NCATS).
A number with no mark means an inactive call. Inconclusive results are not listed. Where a call stands in place of a potency, no number is given. Active and inactive are the calls of the source. Calls follow the shape of the dose curve; as a rule, active = well fitted curve in the direction sought with a large enough effect; inconclusive = small, poorly fitted or top-dose-only effect, or another doubt; inactive = no such curve, though single readings can be large; an effect the other way counts as inactive or inconclusive.

Assays:
[1] = target: Glutathione peroxidase 1 (Homo sapiens) (UniProt P07203); test: Primary qHTS Assay for Inhibitors of Recombinant Selenoprotein Glutathione Peroxidase 1 (GPX1) (AID 1845191); also: nearly all actives have a fitted effect of over 65% in size
Chain of Glutathione peroxidase 1 (Homo sapiens) (P07203 whole entry, looked up): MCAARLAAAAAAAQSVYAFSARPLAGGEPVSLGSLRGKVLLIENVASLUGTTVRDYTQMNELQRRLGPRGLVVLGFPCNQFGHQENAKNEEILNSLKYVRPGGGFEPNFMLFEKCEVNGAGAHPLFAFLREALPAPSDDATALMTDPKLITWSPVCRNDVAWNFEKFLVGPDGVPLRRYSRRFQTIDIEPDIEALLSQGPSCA
Outline: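 GPX1 10 nM, GR 100 nM, GSH 1 mM, NADPH 0.5 mM, CHP 0.5 mM (final). 30-min cpd preincubation, RT. Ex340/Em450 read t=0, t=15 min.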

[2] = target: Phospholipid hydroperoxide glutathione peroxidase GPX4 (Homo sapiens) (UniProt P36969); test: Primary qHTS Assay for Inhibitors of Recombinant Selenoprotein Glutathione Peroxidase 4 (GPX4) (AID 1845192); also: nearly all actives have a fitted effect of over 65% in size
Chain of Phospholipid hydroperoxide glutathione peroxidase GPX4 (Homo sapiens) (P36969 whole entry, looked up): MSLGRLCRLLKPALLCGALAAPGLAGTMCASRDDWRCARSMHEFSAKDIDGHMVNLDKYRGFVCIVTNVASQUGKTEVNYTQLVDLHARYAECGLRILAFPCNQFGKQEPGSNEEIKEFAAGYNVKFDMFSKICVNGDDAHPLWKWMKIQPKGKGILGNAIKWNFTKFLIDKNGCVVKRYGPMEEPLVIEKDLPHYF
Outline: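 qHTS, GR-coupled: GPX4 200 nM + cpd 30 min RT → GSH 1 mM, NADPH 0.5 mM, GR 100 nM → CHP 0.5 mM start; fluor 340/450 at t0 and t15 min; no-enzyme wells as control.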

[3] = target: Luciferin 4-monooxygenase (Photinus pyralis) (UniProt P08659); test: Primary firefly luciferase (FLuc) qHTS assay for identification of artifact compounds. (AID 1845220); also: nearly all actives have a fitted effect of over 60% in size
Outline: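 qHTS, 15 min compound preincubation with substrate (10 uM luciferin, 10 uM ATP) at RT, then 10 nM FLuc; 5 min; luminescence; % inhibition vs no-enzyme/DMSO controls, 4-parameter Hill fit.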

[4] = Primary fluorescence-based thiol-reactive (MSTI) qHTS assay for identification of artifact compounds. (AID 1845221); also: nearly all actives have a fitted effect of over 65% in size; also: potency is read from the fitted curve at half-maximal effect;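 as to activity change, negative = thiol reactive: series mostly up to about 54 µM; thiol-reactive compounds lower the probe fluorescence signal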
Outline: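 Curve-fitted percent inhibition (4-parameter Hill) derived from fluorescence, Ex 525/Em 598 nm, scaled with Acetyl-MSTI and MSTI; 1 h incubation at room temperature.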

| Compound | Potency [1] | Potency [2] | Potency [3] | Potency [4] | activity change, negative = thiol reactive [4] | outcome [3] |
| --- | --- | --- | --- | --- | --- | --- |
| Cc1ncc(Cl)cc1NCc1ccc(C(=O)NC(CC2CCCC2)C(=O)NC2CC2)s1 (stereo not drawn) | inactive | inactive | inactive | inactive |  |  |
| C[C@@]1(O)[C@H](O)[C@@H](CO)O[C@H]1n1cnc2c(=O)[nH]c(N)nc21 | inactive | inactive |  | inactive |  |  |
| C[C@@H]1O[C@@H](OC2C(CO)OC(OCC3OC(OC(=O)[C@]45CCC(C)(C)CC4C4=CCC6[C@@]7(C)CC[C@@H](O)[C@](C)(C(=O)O)C7CC[C@@]6(C)[C@]4(C)CC5)C(O)C(O)C3O)C(O)C2O)[C@H](O)[C@H](O)[C@H]1O (stereo partly drawn) | inactive | inactive |  |  | 268% [at 11.5 µM] |  |
| C/C(=C\CCC1(C)C2CC3C(C2)C31C)C(=O)O (stereo not drawn) | inactive | inactive |  | inactive |  |  |
| CC(C)C1NC(=O)C(CC2(O)c3ccccc3N3C(=O)C(Cc4ccccc4)NC32)NC1=O (stereo not drawn) | inactive | inactive |  | inactive |  |  |
| COc1cncc(C#Cc2ccccn2)c1 | inactive | inactive |  | inactive |  |  |
| N#Cc1cccc(-c2nc(-c3cccnc3)no2)c1 | inactive | inactive |  | inactive |  |  |
| C=C(C)C1CCC2(C(=O)OC3OC(COC4OC(CO)C(O)C(O)C4O)C(OC4OC(C)C(O)C(O)C4O)C(O)C3O)CCC3(C(=O)O)C(CCC4C5(C)CCC(=O)C(C)(C)C5CCC43C)C12 (stereo not drawn) | inactive | inactive |  |  | 183% [at 11.5 µM] | inactive [at 11.6 µM] |
| C/C=C/C=C/C=C/C(=O)O[C@@H]1[C@@H](OC)C2=C(C(=O)N(C(CCC(=O)O)C(=O)O)C2)[C@@]2(C)CCCC(C)(C)[C@H]12 (stereo partly drawn) | inactive | inactive |  | inactive |  |  |
| Cc1ccc(-c2c(-c3nn(C)c4ncnc(N5CCC(N6CCCCC6)C5)c34)cnn2C)cc1 (stereo not drawn) | inactive | inactive |  | inactive |  |  |
| Cc1cn(C[C@H](N)C(=O)O)c(=O)n(Cc2ccsc2C(=O)O)c1=O | inactive | inactive |  | inactive |  |  |
| CC(=O)OC12CC(C)C(OC(=O)c3ccccc3)C1/C=C(/C)C(OC(=O)c1ccccc1)CC(=O)C(C)(C)/C=C/C(C)C2=O (stereo not drawn) | inactive | inactive |  | inactive |  |  |
| CC(=O)NC1CC(=O)C23C(=O)NC(Cc4c[nH]c5ccccc45)C2C(C)=C(C)C(O)C3/C=C/CC(C)/C=C(/C)C(O)C1O (stereo not drawn) | inactive | inactive | inactive | inactive |  |  |
| COc1ccccc1Oc1c(NS(=O)(=O)c2ccc(C)cn2)nc(-c2ccncc2)nc1OC | inactive | inactive |  | inactive |  |  |
| CN1CCc2cc(Cl)c(O)cc2[C@@H](c2cccc3c2OCC3)C1 | inactive | inactive |  | inactive |  |  |
| CC1=CC(=O)[C@]2(O[C@@H]3O[C@@H](C)[C@H](O)[C@@H](O)[C@H]3O)C=CO[C@@H](O[C@@H]3O[C@H](CO)[C@@H](O)[C@H](O)[C@H]3O)[C@H]12 | inactive | inactive |  | 5.82 µM (active) |  |  |
| O=C(N[C@H](Cc1ccccc1)C(=O)O)c1sc2cc(F)ccc2c1Cl | inactive | inactive |  | inactive |  |  |
| CC1=CC(=O)CC(C)(C)C1CO[C@@H]1O[C@H](CO)[C@@H](O)[C@H](O)[C@H]1O (stereo partly drawn) | inactive | inactive |  | inactive |  |  |
| COc1cc(O)c(C(=O)O)c(CCc2ccccc2)c1 | inactive | inactive |  | inactive |  |  |
| O=C(Nc1ccccc1)Nc1ccc(-c2ccc(C(=O)C3CCCC3C(=O)O)cc2)cc1 (stereo not drawn) | inactive | inactive |  | inactive |  |  |
| COc1cc(O)cc(C)c1C(=O)O[C@H]1[C@@H](O)[C@@H](n2ccc(=O)[nH]c2=O)O[C@@H]1CO | inactive | inactive |  | inactive |  |  |
| CC(C)(O)c1ccc2c(c1)C(=O)C[C@H]1[C@](C)(C(=O)O)CCC[C@]21C | inactive | inactive | inactive | inactive |  |  |
| COc1ccc(C2(O)c3ccccc3NC(=O)C2OC)cc1 (stereo not drawn) | inactive | inactive | inactive | inactive |  |  |
| O=C(NC1Cc2ccccc2N(C[C@@H](O)CO)C1=O)c1cc2cc(Cl)sc2[nH]1 (stereo partly drawn) |  | inactive | inactive | inactive |  |  |
| C=CC(C)(O)CCC1C(C)(O)CCC2C(C)(C)CCCC21C (stereo not drawn) |  | inactive | inactive | inactive |  |  |
| COc1cc(/C=C/c2ccccc2)c(C(=O)O)c(O)c1CC=C(C)C |  | inactive | inactive |  |  |  |
| Cc1sc(C)c(C(=O)NC2(c3ccc(C(=O)O)cc3)CC2)c1Cc1ccc(C(F)(F)F)cc1 |  | inactive | inactive | inactive |  |  |
| CC(C)C1CCC(C(=O)N[C@@H](Cc2ccccc2)C(=O)O)CC1 (stereo partly drawn) |  | inactive | inactive | inactive |  |  |
